Test results taken from PubChem BioAssay.
Activity calls are given as the source filed them.

assay: probe aXIP binding to arrayed compounds – biochemical, NeuroSMM set, 635/667 nm fluorescence, primary screen (AID 1119); details: small-molecule microarray, higher = more signal, called active from +8 up or from −8 down;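 note: probe is the protein aXip251-270 applied at 1 µg/mL to compound-printed slides; binding of probe to printed compounds measured as 667 nm fluorescence plus signal to noise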

Composite Z-score, inactive:
CC(C)CCN1CCc2nc(COc3ccccc3)c3c(c2C1)CO[C@@H](C)C3 0.354
O=C(NN=C1C[C@@H](O)[C@@H](O)[C@@H]2[C@@H]3C(=O)N(Cc4ccccc4)C(=O)[C@@H]3CC[C@@H]12)OCc1ccccc1 0.586
CO[C@@H]1COC(=O)[C@@H](C)COC(=O)[C@@H](C)NC(=O)CC=C[C@@H]1C -0.377
CO[C@@H]1COC(=O)CC=C[C@@H](C)[C@@H]2C=C[C@H](O)[C@@H](COC(=O)CC=C[C@H]1C)O2 0.718
COC(=O)[C@@H]1CC[C@H](C)[C@@H](c2ccc(C)cc2)N1C(=O)c1ccc(C=NO[C@H](C)c2cn([C@H](CO)Cc3ccccc3)nn2)cc1 0.402
CCC=CCCC(OC(=O)c1ccc(Br)cc1)C1=CCCCC1=O (stereo unspecified) -0.0549
CO[C@H]1COC(=O)[C@@H](C)COC(=O)[C@H](COCc2ccccc2)NC(=O)CC=C[C@H]1C 2.09
CCOC(=O)CCN1C(=O)[C@H]2[C@H]3[C@H](O)[C@H](O)CC(=NOCC(C)C)[C@H]3CC[C@H]2C1=O 0.636
C#CCCCON=C1C[C@@H](O)[C@@H](O)[C@@H]2[C@@H]3C(=O)N(CC)C(=O)[C@@H]3CC[C@@H]12 -0.0844
CON=C1[C@H]2CCn3c(=O)n(-c4ccccc4)c(=O)n3[C@H]2[C@H](O)[C@@H]2O[C@H]12 0.119
CC(C)=CCCC(C)=CCON=C1C[C@@H](O)[C@@H](O)[C@@H]2[C@@H]3C(=O)N(C(C)(C)C)C(=O)[C@@H]3CC[C@@H]12 -0.204
